Where “and” joins values, the source holds several entries; their conditions need not be identical. Equal entries are not always repeated. Inconclusive results are not listed. More than one record can exist for a structure, and the calls need not agree. Calls of active or inactive are those of the source. The calls were made as follows, unless noted: active = hit-call score of the fitted dose curve at least 0.9, where 1 is the maximum; inactive = score below 0.9.
Experiments:
[1] = read-out: E-selectin (Homo sapiens) (UniProt P16581); test: BSK_SAg_Eselectin: BioMAP Diversity Plus: SAg Assay for Eselectin Biomarker Activity (AID 2283091); conditions: primary human HUVEC with PBMC; actives raise or lower the signal
Summary of the method: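 Primary human endothelial cells and peripheral blood mononuclear cells were co-cultured and exposed to chemical for 24 hours. E-selectin levels were then quantified by ELISA, with bidirectional curve fitting normalised to DMSO controls.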

[2] = read-out: Monokine induced gamma interferon (MIG), CXCL9 (gene 4283); test: BSK_SAg_MIG: BioMAP Diversity Plus: SAg Assay for Monokine induced gamma interferon (MIG) Biomarker Activity (AID 2283092); conditions: primary human HUVEC with PBMC; actives raise or lower the signal
Summary of the method: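 Measures CXCL9 protein by ELISA in a human vascular primary-cell co-culture (umbilical vein endothelium with PBMC) 24 h after chemical addition. Activity is scored up or down from the DMSO control.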

[3] = BSK_SAg_PBMCCytotoxicity: PBMC Cytotoxicity Assessment in the BioMAP Diversity Plus: SAg Assay (AID 2283093); conditions: primary human HUVEC with PBMC;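 also: PBMC viability measured as Alamar Blue reduction fluorescence at 546/580 nm; fitted both ways against DMSO so a hit may be loss or gain of signal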;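 as to AC50: PBMC superantigen activated with SEB plus TSST-1 one hour after compound addition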
Summary of the method: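 Compound added to 75,000 PBMC/well for 1 h; SEB and TSST-1 then added at 20 ng/mL final each; 90 h incubation; Alamar Blue 6 h; read 546/580 nm ex/em. Activity fitted bidirectionally relative to DMSO baseline.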

[4] = read-out: Interleukin-8 (IL8), CXCL8 (gene 3576); test: BSK_SAg_IL8: BioMAP Diversity Plus: SAg Assay for Interleukin-8 (IL8) Biomarker Activity (AID 2283094); conditions: primary human HUVEC with PBMC; actives raise or lower the signal
Summary of the method: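 ELISA read-out of IL-8 in a primary human vascular co-culture (umbilical vein endothelium plus PBMC), taken 24 h after compound addition. Values derive from bidirectional fits against DMSO negative controls.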

[5] = BSK_SAg_SRB: Viability Assessment in the BioMAP Diversity Plus: SAg Assay (AID 2283096); conditions: primary human HUVEC with PBMC;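 also: cells read one day after compound addition; hits may be either gain or loss of signal compared with DMSO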
Summary of the method: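 Total protein by sulforhodamine B staining, 24 h after dosing, in HUVEC–PBMC co-culture; DMSO-referenced bidirectional fitting.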

[6] = target: human CYP19A1, CYP19A1 (gene 1588) (UniProt P11511); test: NVS_ADME_hCYP19A1: NovaScreen (NVS) CYP450-related Enzyme Activity (ADME) Assay for human CYP19A1 (AID 2283098; active = hit-call score of the fitted dose curve at least 0.9, where 1 is the maximum;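 as to AC50: potency for inhibitors seen as loss of fluorescent enzyme signal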)
Summary of the method: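 Biochem, cell-free; recombinant enzyme + specific substrate; fluorescence intensity at 0.5 h post-dose; 10 uM duplicate primary, conc. series for actives; acetonitrile = negative control/baseline; positive and negative controls on every plate.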

[7] = target: Cytochrome P450 2C18 (Homo sapiens) (UniProt P33260); test: NVS_ADME_hCYP2C18: NovaScreen (NVS) CYP450-related Enzyme Activity (ADME) Assay for human CYP2C18 (AID 2283103)
Summary of the method: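 Cell-free recombinant human CYP2C18 with fluorogenic substrate; fluorescence intensity read 0.5 h after dosing. Single-point screen at 10 uM in duplicate, then concentration-response up to 20 uM; loss of signal fitted against acetonitrile baseline.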

[8] = target: human CYP2C9, CYP2C9 (gene 1559) (UniProt P11712); test: NVS_ADME_hCYP2C9: NovaScreen (NVS) CYP450-related Enzyme Activity (ADME) Assay for human CYP2C9 (AID 2283108; active = hit-call score of the fitted dose curve at least 0.9, where 1 is the maximum)
Summary of the method: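 Fluorescence readout of CYP2C9 activity (SF9-expressed human enzyme) at 0.75 h. The primary screen used 10 uM in duplicate, with concentration-response follow-up for actives; acetonitrile was the negative control.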

[9] = target: Cytochrome P450 2C19 (Homo sapiens) (UniProt P33261); test: NVS_ADME_hCYP2C19: NovaScreen (NVS) CYP450-related Enzyme Activity (ADME) Assay for human CYP2C19 (AID 2283113; active = hit-call score of the fitted dose curve at least 0.9, where 1 is the maximum;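 as to AC50: potency for inhibition seen as loss of fluorescent signal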)
Summary of the method: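 Chemicals first screened in duplicate at 10 uM against recombinant human enzyme produced in insect cells; confirmed actives then run as concentration series. Fluorogenic substrate turnover read by fluorescence after 1 h, normalised to acetonitrile.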

[10] = BSK_SAg_Proliferation: Cell Proliferation Assessment in the BioMAP Diversity Plus: SAg Assay (AID 2283095); conditions: primary human HUVEC with PBMC;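 also: relative cell number as total protein by SRB absorbance in sub-confluent culture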
Summary of the method: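 Cells (endothelium plus PBMC, human primary) were dosed with chemical, cultured 96 h, fixed in 10% TCA and stained with 0.1% SRB. Absorbance at 560 nm gave relative protein, fitted bidirectionally relative to DMSO.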

[11] = target: human CYP1A1, CYP1A1 (gene 1543) (UniProt P04798); test: NVS_ADME_hCYP1A1: NovaScreen (NVS) CYP450-related Enzyme Activity (ADME) Assay for human CYP1A1 (AID 2283100; active = hit-call score of the fitted dose curve at least 0.9, where 1 is the maximum)
Summary of the method: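 Compounds first went through duplicate single-concentration testing at 10 uM against purified CYP1A1. Those passing a threshold such as 30% inhibition entered singleton dose-response, highest concentration 20 uM. Signal was fluorescence measured after 1 hour.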

[12] = target: human CYP1A2, CYP1A2 (gene 1544) (UniProt P05177); test: NVS_ADME_hCYP1A2: NovaScreen (NVS) CYP450-related Enzyme Activity (ADME) Assay for human CYP1A2 (AID 2283102; active = hit-call score of the fitted dose curve at least 0.9, where 1 is the maximum;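 as to AC50: fluorescence from turnover of a fluorogenic substrate by recombinant insect-cell CYP1A2; potency for inhibition since loss of fluorescence marks reduced CYP1A2 activity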)
Summary of the method: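 Compounds were tested at 10 uM in duplicate against recombinant CYP1A2 produced in insect cells. Enzyme activity was measured by fluorescence 0.5 h after dosing, with loss of signal versus acetonitrile control. Active compounds were re-tested in concentration series.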

[13] = target: Cytochrome P450 3A4 (Homo sapiens) (UniProt P08684); test: NVS_ADME_hCYP3A4: NovaScreen (NVS) CYP450-related Enzyme Activity (ADME) Assay for human CYP3A4 (AID 2283110; active = hit-call score of the fitted dose curve at least 0.9, where 1 is the maximum)
Summary of the method: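 Compounds were first screened in duplicate at 10 uM against recombinant CYP3A4 produced in insect cells, then actives were run in concentration series. Enzyme activity was measured by fluorescence after 0.33 hour, with acetonitrile as baseline.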

[14] = target: human CYP2A6, CYP2A6 (gene 1548) (UniProt P11509); test: NVS_ADME_hCYP2A6: NovaScreen (NVS) CYP450-related Enzyme Activity (ADME) Assay for human CYP2A6 (AID 2283099; active = hit-call score of the fitted dose curve at least 0.9, where 1 is the maximum)
Summary of the method: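 Recombinant human CYP2A6 from insect cells was incubated with chemical for 0.5 h and activity read by fluorescence. Single-concentration duplicates at 10 uM preceded concentration-response testing to 20 uM, with activity referenced to acetonitrile.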

[15] = target: human CYP2B6, CYP2B6 (gene 1555) (UniProt P20813); test: NVS_ADME_hCYP2B6: NovaScreen (NVS) CYP450-related Enzyme Activity (ADME) Assay for human CYP2B6 (AID 2283101; active = hit-call score of the fitted dose curve at least 0.9, where 1 is the maximum)
Summary of the method: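 Recombinant protein, specific fluorescent substrate, read at 1 h post-dosing. Primary: single 10 uM, duplicate; follow-up: concentration series. Activity = signal loss vs acetonitrile baseline, with positive and negative controls on every plate.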

[16] = target: human CYP2D6, CYP2D6 (gene 1565) (UniProt P10635); test: NVS_ADME_hCYP2D6: NovaScreen (NVS) CYP450-related Enzyme Activity (ADME) Assay for human CYP2D6 (AID 2283107; active = hit-call score of the fitted dose curve at least 0.9, where 1 is the maximum)
Summary of the method: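 Compounds were first tested in duplicate at 10 uM against recombinant enzyme produced in insect cells, with substrate turnover measured by fluorescence after 1 hour. Decreased signal, referenced to acetonitrile vehicle, was taken as reduced enzyme activity. Active chemicals went on to concentration-response testing.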

Measured: AC50

Sequence of human CYP2C9, CYP2C9 (gene 1559) (P11712 whole entry, looked up): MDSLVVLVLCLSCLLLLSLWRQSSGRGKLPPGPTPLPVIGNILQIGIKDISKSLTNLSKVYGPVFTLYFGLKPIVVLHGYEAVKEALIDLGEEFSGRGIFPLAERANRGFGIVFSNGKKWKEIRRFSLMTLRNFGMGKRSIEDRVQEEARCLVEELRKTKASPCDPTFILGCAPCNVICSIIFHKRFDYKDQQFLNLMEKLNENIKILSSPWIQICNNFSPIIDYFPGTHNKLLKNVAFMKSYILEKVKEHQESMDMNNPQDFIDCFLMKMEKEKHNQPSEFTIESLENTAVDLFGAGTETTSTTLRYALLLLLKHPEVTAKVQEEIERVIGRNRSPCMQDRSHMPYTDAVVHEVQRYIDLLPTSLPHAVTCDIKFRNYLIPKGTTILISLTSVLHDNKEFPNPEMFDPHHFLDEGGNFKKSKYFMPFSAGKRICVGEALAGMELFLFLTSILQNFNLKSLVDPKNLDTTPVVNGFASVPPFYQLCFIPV
Sequence of human CYP19A1, CYP19A1 (gene 1588) (P11511 whole entry, looked up): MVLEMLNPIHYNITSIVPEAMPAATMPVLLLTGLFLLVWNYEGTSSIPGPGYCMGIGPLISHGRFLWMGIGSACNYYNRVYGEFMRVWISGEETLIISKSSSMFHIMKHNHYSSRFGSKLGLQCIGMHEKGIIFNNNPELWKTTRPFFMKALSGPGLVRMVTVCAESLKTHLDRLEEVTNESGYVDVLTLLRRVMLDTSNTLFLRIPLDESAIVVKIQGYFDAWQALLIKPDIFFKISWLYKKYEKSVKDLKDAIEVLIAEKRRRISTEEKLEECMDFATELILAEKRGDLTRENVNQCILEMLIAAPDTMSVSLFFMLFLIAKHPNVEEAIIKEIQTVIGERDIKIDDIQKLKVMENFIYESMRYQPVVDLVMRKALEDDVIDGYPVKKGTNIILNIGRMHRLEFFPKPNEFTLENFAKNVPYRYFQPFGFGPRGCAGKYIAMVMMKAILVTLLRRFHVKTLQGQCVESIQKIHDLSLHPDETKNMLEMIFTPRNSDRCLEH
Sequence of Cytochrome P450 3A4 (Homo sapiens) (P08684 whole entry, looked up): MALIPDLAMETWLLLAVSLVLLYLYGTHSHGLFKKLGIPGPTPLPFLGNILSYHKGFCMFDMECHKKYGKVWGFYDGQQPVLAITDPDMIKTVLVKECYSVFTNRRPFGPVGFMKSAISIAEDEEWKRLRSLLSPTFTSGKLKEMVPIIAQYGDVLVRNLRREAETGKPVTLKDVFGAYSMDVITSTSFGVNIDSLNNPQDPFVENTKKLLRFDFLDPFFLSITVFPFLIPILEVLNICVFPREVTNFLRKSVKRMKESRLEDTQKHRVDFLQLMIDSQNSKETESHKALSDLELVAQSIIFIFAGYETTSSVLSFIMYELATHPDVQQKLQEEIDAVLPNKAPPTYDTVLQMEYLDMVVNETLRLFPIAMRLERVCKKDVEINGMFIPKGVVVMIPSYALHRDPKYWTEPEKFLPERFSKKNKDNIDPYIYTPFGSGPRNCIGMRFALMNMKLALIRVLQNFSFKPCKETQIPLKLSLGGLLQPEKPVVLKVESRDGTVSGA
Sequence of human CYP1A2, CYP1A2 (gene 1544) (P05177 whole entry, looked up): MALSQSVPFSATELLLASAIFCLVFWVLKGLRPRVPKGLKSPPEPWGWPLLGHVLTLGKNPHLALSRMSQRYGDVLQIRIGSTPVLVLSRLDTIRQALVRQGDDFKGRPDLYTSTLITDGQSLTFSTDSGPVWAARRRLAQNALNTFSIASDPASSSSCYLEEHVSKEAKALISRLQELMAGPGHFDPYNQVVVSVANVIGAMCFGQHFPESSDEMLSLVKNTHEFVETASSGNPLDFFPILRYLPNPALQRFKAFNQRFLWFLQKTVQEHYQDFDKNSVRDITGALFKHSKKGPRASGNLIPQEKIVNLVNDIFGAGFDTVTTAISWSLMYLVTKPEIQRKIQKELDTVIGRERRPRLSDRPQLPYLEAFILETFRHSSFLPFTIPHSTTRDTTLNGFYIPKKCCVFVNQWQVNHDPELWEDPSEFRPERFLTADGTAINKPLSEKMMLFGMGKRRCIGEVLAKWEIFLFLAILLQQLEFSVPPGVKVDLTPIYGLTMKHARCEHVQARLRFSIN
Sequence of human CYP2B6, CYP2B6 (gene 1555) (P20813 whole entry, looked up): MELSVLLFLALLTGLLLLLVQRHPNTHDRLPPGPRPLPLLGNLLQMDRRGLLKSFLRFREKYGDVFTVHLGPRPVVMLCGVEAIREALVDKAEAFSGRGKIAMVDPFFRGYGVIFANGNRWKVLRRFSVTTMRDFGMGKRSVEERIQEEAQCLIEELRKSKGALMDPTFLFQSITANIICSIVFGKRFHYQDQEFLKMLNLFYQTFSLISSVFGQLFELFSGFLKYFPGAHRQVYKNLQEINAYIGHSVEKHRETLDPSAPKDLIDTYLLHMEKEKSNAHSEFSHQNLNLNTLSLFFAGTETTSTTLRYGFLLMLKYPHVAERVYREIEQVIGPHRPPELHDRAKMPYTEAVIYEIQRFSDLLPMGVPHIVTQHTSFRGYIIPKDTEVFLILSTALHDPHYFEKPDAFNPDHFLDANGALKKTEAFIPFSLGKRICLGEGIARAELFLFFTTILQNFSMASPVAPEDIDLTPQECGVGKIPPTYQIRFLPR
Sequence of E-selectin (Homo sapiens) (P16581 whole entry, looked up): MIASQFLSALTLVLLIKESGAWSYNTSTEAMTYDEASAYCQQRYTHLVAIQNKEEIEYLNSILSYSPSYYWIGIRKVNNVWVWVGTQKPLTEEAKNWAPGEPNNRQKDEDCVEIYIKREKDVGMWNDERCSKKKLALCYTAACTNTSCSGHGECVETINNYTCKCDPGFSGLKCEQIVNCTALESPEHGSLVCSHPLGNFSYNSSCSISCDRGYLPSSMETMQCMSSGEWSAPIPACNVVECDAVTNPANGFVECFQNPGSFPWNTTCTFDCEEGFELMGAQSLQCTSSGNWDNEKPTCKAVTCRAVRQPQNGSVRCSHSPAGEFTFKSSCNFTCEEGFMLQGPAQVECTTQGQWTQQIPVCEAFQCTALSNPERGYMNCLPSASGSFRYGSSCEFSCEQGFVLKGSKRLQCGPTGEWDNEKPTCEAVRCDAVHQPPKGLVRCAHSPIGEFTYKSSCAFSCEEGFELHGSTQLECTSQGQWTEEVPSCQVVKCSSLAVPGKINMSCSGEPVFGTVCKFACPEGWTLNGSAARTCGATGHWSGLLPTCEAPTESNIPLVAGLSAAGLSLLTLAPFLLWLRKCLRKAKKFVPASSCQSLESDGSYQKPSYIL
Sequence of human CYP2A6, CYP2A6 (gene 1548) (P11509 whole entry, looked up): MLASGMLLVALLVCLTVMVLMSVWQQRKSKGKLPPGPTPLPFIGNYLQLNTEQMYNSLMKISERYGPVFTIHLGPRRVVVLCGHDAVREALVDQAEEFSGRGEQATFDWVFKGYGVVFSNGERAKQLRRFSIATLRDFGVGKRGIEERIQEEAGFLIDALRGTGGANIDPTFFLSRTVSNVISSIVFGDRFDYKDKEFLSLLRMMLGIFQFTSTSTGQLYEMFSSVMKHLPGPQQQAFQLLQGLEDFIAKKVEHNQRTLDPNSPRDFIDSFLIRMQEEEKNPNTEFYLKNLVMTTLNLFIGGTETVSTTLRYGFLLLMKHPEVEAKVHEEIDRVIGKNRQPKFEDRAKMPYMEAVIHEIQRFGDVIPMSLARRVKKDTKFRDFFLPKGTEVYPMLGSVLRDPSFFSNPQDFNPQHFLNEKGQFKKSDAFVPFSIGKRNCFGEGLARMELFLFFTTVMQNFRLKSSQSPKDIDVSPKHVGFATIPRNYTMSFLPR
Sequence of Cytochrome P450 2C18 (Homo sapiens) (P33260 whole entry, looked up): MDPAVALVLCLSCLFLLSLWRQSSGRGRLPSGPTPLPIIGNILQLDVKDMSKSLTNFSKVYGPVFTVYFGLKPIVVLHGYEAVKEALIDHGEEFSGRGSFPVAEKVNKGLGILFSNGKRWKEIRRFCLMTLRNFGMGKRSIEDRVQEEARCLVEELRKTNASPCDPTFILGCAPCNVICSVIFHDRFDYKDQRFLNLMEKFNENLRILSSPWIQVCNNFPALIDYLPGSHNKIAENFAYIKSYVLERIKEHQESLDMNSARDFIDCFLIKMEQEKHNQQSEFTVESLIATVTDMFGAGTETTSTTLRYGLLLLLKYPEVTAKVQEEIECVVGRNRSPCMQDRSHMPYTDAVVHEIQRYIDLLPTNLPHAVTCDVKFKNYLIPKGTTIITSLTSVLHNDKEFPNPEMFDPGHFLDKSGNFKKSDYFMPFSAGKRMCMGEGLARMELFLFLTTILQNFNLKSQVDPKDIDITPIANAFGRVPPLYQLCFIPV
Sequence of human CYP1A1, CYP1A1 (gene 1543) (P04798 whole entry, looked up): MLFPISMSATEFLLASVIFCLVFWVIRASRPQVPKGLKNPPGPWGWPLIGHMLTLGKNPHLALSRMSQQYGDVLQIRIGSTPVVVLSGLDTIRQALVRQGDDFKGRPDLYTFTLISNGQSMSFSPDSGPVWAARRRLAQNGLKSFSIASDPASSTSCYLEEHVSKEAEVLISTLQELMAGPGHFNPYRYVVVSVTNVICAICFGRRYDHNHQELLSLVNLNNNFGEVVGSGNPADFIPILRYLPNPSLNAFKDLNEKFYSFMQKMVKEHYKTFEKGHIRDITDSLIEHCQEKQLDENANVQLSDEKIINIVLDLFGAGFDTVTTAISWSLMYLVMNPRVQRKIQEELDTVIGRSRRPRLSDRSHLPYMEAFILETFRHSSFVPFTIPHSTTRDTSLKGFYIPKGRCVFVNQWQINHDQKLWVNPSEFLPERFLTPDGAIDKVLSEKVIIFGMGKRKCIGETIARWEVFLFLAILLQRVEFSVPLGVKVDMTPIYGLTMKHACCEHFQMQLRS

CCCCC(CC)COC(=O)c1ccccc1C(=O)OCC(CC)CCCC (stereo unspecified)
active: [5] 5 µM | [6] 3.05 µM
inactive: [1] | [2] | [3] | [4] | [7] | [8] | [9]

O=C(O)COc1nc(Cl)c(Cl)cc1Cl
inactive: [1] | [2] | [3] | [4] | [10] | [5]

CC(C)(C)c1ccc(CSc2cnn(C(C)(C)C)c(=O)c2Cl)cc1
active: [1] 0.148 µM | [3] 0.0975 µM | [4] 0.453 µM | [10] 6.61 µM | [5] 13.6 µM
inactive: [2]

Cc1cc(Cl)ccc1OCC(=O)O
inactive: [1] | [3] | [4] | [10] | [5]

COC(=O)c1ccccc1C(=O)OC
inactive: [1] | [2] | [3] | [4] | [10] | [5]

CCNc1nc(Cl)nc(NC(C)C)n1
active: [1] 13.9 µM | [12] 14.8 µM and 9.2 µM | [9] 10 µM
inactive: [2] | [3] | [4] | [10] | [5] | [6] | [11]

COc1cnc(OC)n2nc(NS(=O)(=O)c3c(OCC(F)F)cccc3C(F)(F)F)nc12
inactive: [1] | [2] | [3] | [4] | [10] | [5]

CO/C=C(/C(=O)OC)c1ccccc1Oc1cc(Oc2ccccc2C#N)ncn1
inactive: [3] | [5] | [6] | [8] | [13]
active: [1] 17.4 µM [middle of 4 runs] | [3] 6.9 µM and 5.28 µM and 13 µM | [4] 12.5 µM [middle of 4 runs] | [10] 13.9 µM [middle of 4 runs] | [5] 21.1 µM and 15.4 µM | [7] 5.5 µM

Oc1ccccc1-c1ccccc1
inactive: [1] | [3] | [4] | [10] | [5]
active: [6] 4.05 µM

CC(Oc1ccc(Cl)cc1Cl)C(=O)O (stereo unspecified)
inactive: [1] | [3] | [4] | [10] | [5]

C=CCC1=C(C)C(OC(=O)C2C(C=C(C)C)C2(C)C)CC1=O (stereo unspecified)
inactive: [5] | [14] | [15] | [8] | [13]
active: [1] 32.6 µM [middle of 4 runs] | [3] 34 µM [middle of 4 runs] | [4] 28.9 µM [middle of 4 runs] | [10] 30.9 µM [middle of 4 runs] | [5] 32.1 µM and 32.7 µM and 36.2 µM | [8] 7.07 µM and 14.6 µM and 6.76 µM

Cc1c(F)c(F)c(COC(=O)C2C(/C=C(\Cl)C(F)(F)F)C2(C)C)c(F)c1F (stereo unspecified)
active: [1] 12.5 µM | [10] 26.6 µM | [5] 25.9 µM
inactive: [3] | [4]

C=CC1(C)OC(=O)N(c2cc(Cl)cc(Cl)c2)C1=O (stereo unspecified)
active: [15] 6.73 µM and 5.83 µM | [9] 5.01 µM and 10 µM and 1.87 µM
not listed: [6] | [7] | [8] | [14] | [16]
inactive: all other assays above

N#Cc1nn(-c2c(Cl)cc(C(F)(F)F)cc2Cl)c(N)c1S(=O)C(F)(F)F (stereo unspecified)
active: [1] 29.8 µM | [3] 5.04 µM | [4] 27.8 µM | [10] 15.6 µM | [5] 34 µM | [8] 1.14 µM | [9] 0.751 µM

COc1nc(C)nc(NC(=O)NS(=O)(=O)c2ccccc2CCC(F)(F)F)n1
inactive: [1] | [3] | [4] | [10] | [5] | [8]

N#Cc1cc(Br)c(O)c(Br)c1
inactive: [1] | [16]
active: [3] 14.4 µM | [4] 30.5 µM | [10] 33.4 µM | [5] 20 µM

Reference: PubChem BioAssay (EPA / NIEHS)
